Laboratory results from the antibiotic and cytotoxicity screens of Wong et al. (2023).
Hit rate of the full screen: of about 39,000 compounds, about 3,300 (8.5%) were called active. The sample holds actives, similar compounds and a random draw of the others, so the mix is not that of the screen.

Each compound was assayed on HepG2 (assay: cytotoxicity call (relative viability < 0.9)). Conditions: 10 µM.

**Q.** `CN1C(=O)c2cc(NC(=O)c3cccs3)ccc2OC[C@@H]2O[C@H](CC(=O)NCC(F)(F)F)CC[C@@H]21` was tested. Which cytotoxicity call did it give?
**A.** inactive

**Q.** With `COc1cccc(C(=O)Nc2ccc3c(c2)C(=O)N(C)[C@H]2CC[C@H](CC(=O)NCC(F)(F)F)O[C@H]2CO3)c1` as the compound, how does the cytotoxicity call read?
**A.** inactive

**Q.** How did the cytotoxicity call turn out when `CC(C)C(=O)NS(=O)(=O)c1ccc(N)cc1` was run?
**A.** inactive

**Q.** With `C[C@H](CO)N1C[C@H](C)[C@H](CN(C)C(=O)Cc2ccccn2)Oc2ncc(-c3cccc(C(=O)N(C)C)c3)cc2C1=O` as the compound, how does the cytotoxicity call read?
**A.** inactive

**Q.** How did the cytotoxicity call turn out when `Cc1ccc(S(=O)(=O)Nc2ccc3c(c2)CC(=O)N([C@@H](C)CO)C[C@H](C)[C@@H](CN(C)Cc2ccc(C(F)(F)F)cc2)O3)cc1` was run?
**A.** active

**Q.** With `C[C@H](CO)N1C[C@H](C)[C@@H](CN(C)S(=O)(=O)c2cccs2)Oc2ccc(NC(=O)C3CC3)cc2CC1=O` as the compound, how does the cytotoxicity call read?
**A.** inactive

**Q.** Which cytotoxicity call does the source give for `COc1ccccc1NC(=O)N(C)C[C@@H]1Oc2ncc(C#CCN(C)C)cc2C(=O)N([C@@H](C)CO)C[C@@H]1C` here?
**A.** inactive

**Q.** `C[C@@H]1CCCCO[C@H](CN(C)C(=O)Nc2cccc3ccccc23)[C@H](C)CN([C@H](C)CO)C(=O)c2cc(NS(=O)(=O)c3cn(C)cn3)ccc2O1` was tested. Which cytotoxicity call did it give?
**A.** active

**Q.** With `C[C@@H]1CCCCO[C@@H](CN(C)Cc2ccc(C(F)(F)F)cc2)[C@H](C)CN([C@H](C)CO)C(=O)c2cc(NC(=O)Nc3ccccc3)ccc2O1` as the compound, how does the cytotoxicity call read?
**A.** active

**Q.** Which cytotoxicity call does the source give for `Cc1ccc(S[C@]2(C(=O)NCCN3CCOCC3)CC(=O)N(Cc3cc(C(F)(F)F)cc(C(F)(F)F)c3)[C@@H]2c2ccc(CO)cc2I)cc1` here?
**A.** inactive

**Q.** Which cytotoxicity call does the source give for `Cc1noc(C)c1S(=O)(=O)Nc1cccc2c1O[C@H](CN(C)Cc1ccc(C(=O)O)cc1)[C@H](C)CN([C@@H](C)CO)C2=O` here?
**A.** inactive

**Q.** Which cytotoxicity call does the source give for `COc1ccc(CN(C)C[C@@H]2OCCCC[C@H](C)Oc3ccc(NC(=O)Nc4cccc5ccccc45)cc3C(=O)N([C@@H](C)CO)C[C@H]2C)cc1` here?
**A.** active

**Q.** For `C[C@@H]1CN([C@H](C)CO)C(=O)c2cc(NS(C)(=O)=O)ccc2O[C@@H]1CN(C)S(=O)(=O)c1ccc(F)cc1`, which cytotoxicity call is on record?
**A.** inactive

**Q.** With `CN(C)CCOC(C)(c1ccccc1)c1ccccn1.O=C(O)CCC(=O)O` (configuration not stated) as the compound, how does the cytotoxicity call read?
**A.** inactive

**Q.** With `COc1ccc([Si](C)(C)[C@@H]2[C@@H](CC(=O)N(CCO)Cc3ccccc3)O[C@]3(C(=O)N(Cc4cccc(N5CCOC5=O)c4)c4ccccc43)[C@H]2C)cc1` as the compound, how does the cytotoxicity call read?
**A.** inactive

**Q.** Which cytotoxicity call does the source give for `OC[C@H]1O[C@H](C#Cc2ccccc2)C=C[C@@H]1O` here?
**A.** inactive

**Q.** How did the cytotoxicity call turn out when `C[C@@H]1COC(=O)[C@@H](NC(=O)OCC2c3ccccc3-c3ccccc32)CC=CC[C@H](CC(=O)NCCO)C(=O)N1` was run?
**A.** inactive

**Q.** For `Nc1ncnc2nc[nH]c12`, which cytotoxicity call is on record?
**A.** inactive

**Q.** For `C[C@H]1CN([C@@H](C)CO)C(=O)c2cccc(NC(=O)C3CC3)c2O[C@H]1CN(C)Cc1ccc(-c2ccccc2)cc1`, which cytotoxicity call is on record?
**A.** inactive

**Q.** `C[C@@H]1CN([C@@H](C)CO)C(=O)c2c(c3ccccc3n2C)-c2ccccc2CO[C@H]1CN(C)S(C)(=O)=O` was tested. Which cytotoxicity call did it give?
**A.** inactive

**Q.** `C[C@@H]1CN([C@H](C)CO)C(=O)c2c(c3ccccc3n2C)-c2ccccc2CO[C@@H]1CN(C)S(=O)(=O)c1ccc(Cl)cc1` was tested. Which cytotoxicity call did it give?
**A.** inactive

**Q.** `C[C@@H]1CN([C@H](C)CO)C(=O)Cc2cc(NC(=O)CCN3CCOCC3)ccc2O[C@@H]1CN(C)CC1CC1` was tested. Which cytotoxicity call did it give?
**A.** inactive

**Q.** With `O=C(C[C@H]1CC[C@@H]2[C@H](COC[C@@H](O)CN2C(=O)Nc2cc(Cl)cc(Cl)c2)O1)N1CCOCC1` as the compound, how does the cytotoxicity call read?
**A.** inactive

**Q.** How did the cytotoxicity call turn out when `COc1ccc(CN(C)C[C@H]2OCCCC[C@@H](C)Oc3ccc(NC(=O)Nc4ccc(OC)cc4)cc3C(=O)N([C@H](C)CO)C[C@H]2C)cc1` was run?
**A.** active

**Q.** With `C[C@@H]1CN([C@@H](C)CO)C(=O)Cc2cc(NC(=O)Cc3cn(C)c4ccccc34)ccc2O[C@@H]1CN(C)S(C)(=O)=O` as the compound, how does the cytotoxicity call read?
**A.** inactive

**Q.** `C=C1C(CO)C(O)CC1n1cnc2c(=O)[nH]c(N)nc21.O` (configuration not stated) was tested. Which cytotoxicity call did it give?
**A.** active

**Q.** With `C[C@H](CO)N1C[C@H](C)[C@@H](CN(C)C(=O)Nc2ccccc2)OCCCC[C@H](C)Oc2ccc(NC(=O)C3CCCCC3)cc2C1=O` as the compound, how does the cytotoxicity call read?
**A.** inactive

**Q.** How did the cytotoxicity call turn out when `C[C@H]1CCCCO[C@H](CN(C)C(=O)NC2CCCCC2)[C@@H](C)CN([C@@H](C)CO)C(=O)c2cc(NC(=O)Nc3ccccc3)ccc2O1` was run?
**A.** active

**Q.** How did the cytotoxicity call turn out when `C[C@@H]1CCCCO[C@@H](CN(C)C(=O)Nc2ccccc2)[C@@H](C)CN([C@H](C)CO)C(=O)c2cc(NC(=O)Nc3ccc(F)cc3)ccc2O1` was run?
**A.** inactive

**Q.** For `Cc1ccc(S(=O)(=O)Nc2ccc3c(c2)C(=O)N([C@@H](C)CO)C[C@@H](C)[C@H](CN(C)C(=O)c2ccccc2)OCCCC[C@H](C)O3)cc1`, which cytotoxicity call is on record?
**A.** inactive

**Q.** How did the cytotoxicity call turn out when `NCc1csc2c1CCCC2` was run?
**A.** inactive

**Q.** `O=C(C[C@@H]1CC[C@H](NS(=O)(=O)c2ccc(F)cc2)[C@@H](CO)O1)N1CCC(Cc2ccccc2)CC1` was tested. Which cytotoxicity call did it give?
**A.** inactive

**Q.** Which cytotoxicity call does the source give for `CCc1cc(=O)oc2c(C)c(O[C@@H]3O[C@H](CO)[C@@H](O)[C@H](O)[C@H]3O)ccc12` here?
**A.** inactive

**Q.** For `COc1ccc2c3c([nH]c2c1)[C@H](CO)N(C[C@]13CN(C1)S(=O)(=O)c1ccccc1)C(=O)c1cnccn1`, which cytotoxicity call is on record?
**A.** inactive

**Q.** For `C[C@H](CO)N1C[C@H](C)[C@@H](CN(C)C(=O)C2CC2)OCc2cnnn2CCCC1=O`, which cytotoxicity call is on record?
**A.** inactive

**Q.** For `Cn1cnc(S(=O)(=O)N2CC[C@H](O)[C@@H]2Cc2cnn(C)c2)c1`, which cytotoxicity call is on record?
**A.** inactive

**Q.** For `COc1cccc(C#Cc2ccc([C@@H]3[C@H](CO)N4C(=O)CN(S(=O)(=O)c5ccccc5C)C[C@@H]34)cc2)c1`, which cytotoxicity call is on record?
**A.** inactive

**Q.** `O=C(OCC(O)CO)c1ccccc1Nc1ccnc2cc(Cl)ccc12` (configuration not stated) was tested. Which cytotoxicity call did it give?
**A.** inactive

**Q.** `C[C@@H]1CN([C@H](C)CO)C(=O)c2cc(NC(=O)C3CCCCC3)ccc2O[C@@H](C)CCCCO[C@H]1CN(C)C(=O)Nc1ccc2c(c1)OCO2` was tested. Which cytotoxicity call did it give?
**A.** inactive

**Q.** With `NCc1ccc(S(=O)(=O)N2CCOCC2)cc1` as the compound, how does the cytotoxicity call read?
**A.** inactive

**Q.** With `COc1ccc(S(=O)(=O)N(C)C[C@@H]2OCCCC[C@H](C)Oc3ccc(NC(=O)Nc4ccc(C(F)(F)F)cc4)cc3C(=O)N([C@H](C)CO)C[C@H]2C)cc1` as the compound, how does the cytotoxicity call read?
**A.** inactive

**Q.** How did the cytotoxicity call turn out when `C[C@H](CO)N1C[C@H](C)[C@@H](CN(C)Cc2ccc(Cl)c(Cl)c2)Oc2c(NC(=O)NC3CCCCC3)cccc2C1=O` was run?
**A.** inactive

**Q.** Which cytotoxicity call does the source give for `C[C@@H]1CN([C@H](C)CO)C(=O)c2cc(C#CC3CCCC3)cnc2O[C@H]1CN(C)S(=O)(=O)c1cccc(F)c1` here?
**A.** inactive

**Q.** For `C[C@H](CO)N1C[C@H](C)[C@H](CN(C)S(=O)(=O)c2cn(C)cn2)Oc2ncc(-c3ccccc3)cc2C1=O`, which cytotoxicity call is on record?
**A.** inactive

**Q.** For `C[C@H]1CCCCO[C@@H](CN(C)C(=O)C2CCCCC2)[C@@H](C)CN([C@@H](C)CO)C(=O)c2cc(NC(=O)Nc3ccc(C(F)(F)F)cc3)ccc2O1`, which cytotoxicity call is on record?
**A.** active

**Q.** Which cytotoxicity call does the source give for `Cc1noc(C)c1S(=O)(=O)Nc1ccc2c(c1)C(=O)N([C@H](C)CO)C[C@@H](C)[C@@H](CN(C)S(=O)(=O)c1c(C)noc1C)O2` here?
**A.** inactive

**Q.** How did the cytotoxicity call turn out when `C[C@@H]1CN([C@@H](C)CO)C(=O)c2cc(NC(=O)Nc3ccc4c(c3)OCO4)ccc2O[C@@H](C)CCCCO[C@@H]1CN(C)S(=O)(=O)c1ccc(F)cc1` was run?
**A.** inactive

**Q.** How did the cytotoxicity call turn out when `Cc1noc(C)c1NC(=O)Nc1cccc2c1O[C@@H](CN(C)S(C)(=O)=O)[C@H](C)CN([C@H](C)CO)C2=O` was run?
**A.** inactive

**Q.** How did the cytotoxicity call turn out when `S=c1[nH]c2ccccc2s1` was run?
**A.** inactive

**Q.** How did the cytotoxicity call turn out when `Cc1ccc(S(=O)(=O)N(C)C[C@H]2OCCCC[C@H](C)Oc3ccc(NC(=O)CCC(F)(F)F)cc3C(=O)N([C@H](C)CO)C[C@H]2C)cc1` was run?
**A.** inactive

**Q.** For `C[C@@H]1CCCCO[C@H](CN(C)Cc2ccc3c(c2)OCO3)[C@@H](C)CN([C@@H](C)CO)C(=O)c2cc(NC(=O)Nc3ccc(F)cc3)ccc2O1`, which cytotoxicity call is on record?
**A.** active

**Q.** With `COc1ccc(NC(=O)Nc2ccc3c(c2)C(=O)N([C@H](C)CO)C[C@H](C)[C@@H](CN(C)Cc2ccc(Oc4ccccc4)cc2)O3)cc1` as the compound, how does the cytotoxicity call read?
**A.** active

**Q.** How did the cytotoxicity call turn out when `C[C@H]1CCCCO[C@H](CN(C)C(=O)Nc2ccc(C(F)(F)F)cc2)[C@@H](C)CN([C@@H](C)CO)C(=O)c2cc(NS(=O)(=O)c3cccs3)ccc2O1` was run?
**A.** inactive

**Q.** Which cytotoxicity call does the source give for `COc1ccc(NC(=O)Nc2ccc3c(c2)C(=O)N([C@H](C)CO)C[C@@H](C)[C@@H](CN(C)Cc2ccc(Cl)c(Cl)c2)O3)cc1` here?
**A.** inactive

**Q.** Which cytotoxicity call does the source give for `C[C@@H]1CN([C@@H](C)CO)C(=O)c2cc(NS(=O)(=O)c3cn(C)cn3)ccc2O[C@@H]1CN(C)S(=O)(=O)c1ccc(Cl)cc1` here?
**A.** inactive

**Q.** `Cn1c(S(=O)(=O)CC(N)=O)nc2ccccc21` was tested. Which cytotoxicity call did it give?
**A.** inactive

**Q.** For `COc1ccc(CN(C)C[C@@H]2OCCCC[C@@H](C)Oc3ccc(NC(=O)Nc4ccc5c(c4)OCO5)cc3C(=O)N([C@@H](C)CO)C[C@@H]2C)cc1`, which cytotoxicity call is on record?
**A.** active
